Data: PubChem BioAssay AID624170 (National Center for Advancing Translational Sciences (NCATS), 2012)
Where “and” joins values, the source holds several entries; their conditions need not be identical. Identical values can stand only once. Out of some 410,000 compounds screened, about 850 (0.21%) were called active. Roughly 2% stayed inconclusive and do not appear here. Calls come from the whole dose curve; as a rule, active = well fitted inhibition curve with a large enough effect; inconclusive = small, poorly fitted or top-dose-only effect, or another doubt; inactive = no such curve, though single readings can be large or run the other way. Shown is part of a subset that was picked to be rich in actives. Where a call stands in place of a potency, no number is given. Some structures have more than one record in an assay (separate samples or runs), and their calls can disagree.
Potency is the fitted concentration of half-maximal effect.

The compounds below were run against Glutaminase kidney isoform, mitochondrial (Homo sapiens) (UniProt O94925) (assay: qHTS for Inhibitors of Glutaminase (GLS)). Details: GLS enzymatic activity, qHTS titration; series mostly up to 45.5 µM.
Glutaminase kidney isoform, mitochondrial (Homo sapiens), sequence (O94925 whole entry, looked up, canonical isoform): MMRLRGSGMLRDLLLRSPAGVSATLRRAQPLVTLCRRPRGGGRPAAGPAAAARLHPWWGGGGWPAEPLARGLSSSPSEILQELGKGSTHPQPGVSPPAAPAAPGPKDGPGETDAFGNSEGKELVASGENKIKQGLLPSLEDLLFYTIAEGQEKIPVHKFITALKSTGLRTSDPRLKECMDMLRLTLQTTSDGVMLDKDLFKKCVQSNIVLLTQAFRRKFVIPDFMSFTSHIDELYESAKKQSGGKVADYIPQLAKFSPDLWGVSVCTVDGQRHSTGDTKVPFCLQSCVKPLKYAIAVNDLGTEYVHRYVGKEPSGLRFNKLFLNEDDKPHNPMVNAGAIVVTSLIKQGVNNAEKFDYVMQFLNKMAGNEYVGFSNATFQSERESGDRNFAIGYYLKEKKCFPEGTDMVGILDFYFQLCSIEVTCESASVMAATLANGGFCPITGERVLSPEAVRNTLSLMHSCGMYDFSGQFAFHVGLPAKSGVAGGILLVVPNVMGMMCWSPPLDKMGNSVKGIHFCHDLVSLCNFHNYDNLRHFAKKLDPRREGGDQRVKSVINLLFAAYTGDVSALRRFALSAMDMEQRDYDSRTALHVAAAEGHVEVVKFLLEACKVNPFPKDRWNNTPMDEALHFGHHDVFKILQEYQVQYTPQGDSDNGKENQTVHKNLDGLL
Source text: Glutaminase (GLS) catalyzes the hydrolysis of glutamine into glutamate and ammonia. It plays a critical role in glutaminolysis, which is an important energy source for proliferating cells. It was shown that c-Myc, an oncogenic transcription factor known to regulate microRNAs and to stimulate cell proliferation, increases glutamine metabolism by stimulating the expression of GLS via direct suppression of miR23a and miR23b.
GLS is also thought to play a pathogenic role on HAD using a human HIV-1 infected macrophage system. […] GLS inhibition limits glutamate release and provides neuroprotection against HIV-1 infected macrophages.
The overall goal of this project is to identify small molecule inhibitors of GLS through quantitative high throughput screening (qHTS) of the MLSMR. A validated potent and selective inhibitor can be used as a tool molecule to further study the pharmacology of its target as well as explore its potential therapeutic application in cancer and inflammatory neurological disorders, such as HIV1-associated dementia (HAD) and multiple sclerosis.
NIH Chemical Genomics Center [NCGC]
NIH Molecular Libraries Probe Centers Network [MLPCN]
Assay Submitter (PI): Barbara S. Slusher, Johns Hopkins University
Three 3 uL of hKGA is dispensed into black well 1536-well plates in 45 mM KH2PO4 (pH 8.2), 0.02% Tween-20. Then 23 nL of compounds are added through pin tool transfer. To this, 1 uL of 1mM L-Glutamine and 1 uL of a solution of L-Glutamateoxidase, HRP, Amplex red are added. Plate is centrifuged for 25 sec before an initial fluorescence read is obtained on the ViewLux, after 30 min of RT incubation, the final read is taken on the ViewLux.
`C=CCn1c(Cn2nnc3ccccc32)nnc1SCC(=O)N/N=C/c1cc(Br)cc(OC)c1O` was tested, and the Potency was “inactive”.
`COc1ccc(-n2c(O)c(C=NCC(c3ccco3)N3CCCC3)c3ccccc3c2=O)cc1OC` (centres undefined) was tested, and the Potency was “inactive”.
`Cc1ccc(-n2c(SCC(=O)NCCC3=CCCCC3)nc3n[nH]c(C)c3c2=N)cc1Cl` was tested, and the Potency was “inactive”.
In the case of `CC1(C)[C@H](O[C@H]2O[C@H](C(=O)O)[C@@H](O)[C@H](O)[C@H]2O[C@@H]2O[C@H](C(=O)O)[C@@H](O)[C@H](O)[C@H]2O)CC[C@@]2(C)[C@H]1CC[C@]1(C)[C@H]2C(=O)C=C2[C@H]3C[C@@](C)(C(=O)O)CC[C@]3(C)CC[C@]21C`, the Potency is reported as “inactive”.
For `CCCCC(=O)OCC(=O)[C@H]1[C@H](C)C[C@@H]2[C@@H]3C[C@@H](F)C4=CC(=O)C=C[C@]4(C)[C@@]3(F)[C@@H](O)C[C@@]21C`, the Potency was “inactive”.
`COc1cc(OC)cc(C(=O)Nc2cc3nn(-c4ccccc4)nc3cc2Cl)c1` was tested, and the Potency was “inactive”.
With `COC(=O)Cc1ccc(OCC(=O)NC2CCCC2)cc1` the Potency was “inactive”.
In the case of `CC(C)CCN(C(=O)Nc1ccc(Cl)c(Cl)c1)C(C)c1cccs1` (centres undefined), the Potency is reported as “inactive”.
`Cc1nc2nc(SCC(=O)NC3CCC(C)CC3)nn2c(C)c1Cc1ccccc1Cl` (centres undefined) was tested, and the Potency was “inactive”.
With `COc1cc(NC(=O)c2nn(-c3ccc(C)cc3)c(=O)c3c2c2ccccc2n3C)cc(OC)c1OC` the Potency was “inactive”.
`CCC(=O)Nc1cccc(C2=NOC3(C2)C[C@@H](C(N)=O)N(C(=O)c2cc([N+](=O)[O-])cc([N+](=O)[O-])c2C)C3)c1` (some centres undefined) was tested, and the Potency was “inactive”.
`O=C(O)CCC(=O)O` was tested, and the Potency was “inactive”.
For `Cc1ccc(Cl)cc1NC(=O)CCC(=O)N1CC(C)Sc2ccccc21` (centres undefined), the Potency was “inactive”.
For `C[C@@H]1C[C@H]2[C@@H]3C[C@H](F)C4=CC(=O)C=C[C@@]4(C)[C@]3(F)[C@H](O)C[C@]2(C)[C@@]1(O)C(=O)CO`, the Potency was “inactive”.
`Cn1c(=O)n(Cc2c(F)cccc2Cl)c(=O)c2c1nc1n2CCN1c1ccc(F)cc1` was tested, and the Potency was “inactive”.
With `Cc1nnc(C(=O)NC(C)(C)c2nc(C(=O)NCc3ccc(F)cc3)c(O)c(=O)n2C)o1` the Potency was “inactive”.
In the case of `CCC[C@H]1C(=O)N2C(N(C)C)=Nc3ccc(C)cc3N2C1=O`, the Potency is reported as “inactive”.
With `O=C(O)/C=C/C(=O)NNc1ccc([N+](=O)[O-])cc1` the Potency was 11.2 µM (active).
`O=C(Nc1cccc(C(F)(F)F)c1)c1cc(Br)cc(Br)c1O` was tested, and the Potency was “inactive”.
For `CC[C@]1(C)CC(=O)NC1=O`, the Potency was “inactive”.
`CC(O)COc1ccccc1` (centres undefined) was tested, and the Potency was “inactive”.
In the case of `C=C1c2c(Cl)ccc(O)c2C(O)=C2C(=O)[C@]3(O)C(O)=C(C(N)=O)C(=O)[C@@H](N(C)C)[C@@H]3[C@@H](O)C12` (some centres undefined), the Potency is reported as 10 µM (active).
For `O=C(O)CCCCC(=O)O`, the Potency was “inactive”.
In the case of `O=C(Nc1ccccc1Cl)N1CCC(CN2CCCCC2)CC1`, the Potency is reported as “inactive”.
In the case of `O=C(Nc1ccccc1)c1nnsc1S(=O)(=O)c1ccc(Cl)cc1`, the Potency is reported as 14.1 µM (active).
With `COC(=O)[C@@H]1CC2=CC(=O)CC[C@]2(C)[C@@]23O[C@@H]2C[C@@]2(C)[C@@H](CC[C@@]24CCC(=O)O4)[C@H]13` the Potency was “inactive”.
`O=C(OCc1ccccc1)c1ccc(O)cc1` was tested, and the Potency was “inactive”.
For `O=C(/C=C/c1cccc(F)c1)NC1CC1`, the Potency was “inactive”.
In the case of `O=C(Nc1cccc(Cl)c1)c1csnn1`, the Potency is reported as “inactive”.
For `Cc1ccnc(-n2sc3ccccc3c2=O)n1`, the Potency was 10 µM (active).
For `CC(C)(C)C1C/C(=C/c2ccco2)C(=O)/C(=C/c2ccco2)C1` (centres undefined), the Potency was 22.4 µM (active).
`COc1cc(/C=C2/SC(=S)N(Cc3ccccc3)C2=O)cc(OC)c1O` was tested, and the Potency was 20 µM (active).
With `COc1ccc(C2(C#N)CCC(C(=O)O)CC2)cc1OC1CCCC1` (centres undefined) the Potency was “inactive”.
In the case of `Cc1ccccc1NC(=O)c1cc2c([nH]c1=O)CC(C)(C)CC2=O`, the Potency is reported as “inactive”.
With `CCCN(CC)[C@@H](CC)C(=O)Nc1c(C)cccc1C` the Potency was “inactive”.
With `CCOC(=O)CN1C(C(=O)c2ccccc2)=C(OC(=O)C(C)(C)C)c2ccccc2S1(=O)=O` the Potency was “inactive”.
`COc1ccc(OC)c(NC(=O)Cn2c(=O)n(Cc3ccccc3)c(=O)c3ccccc32)c1` was tested, and the Potency was “inactive”.
For `C[C@H]1C[C@H]2[C@@H]3CCC4=CC(=O)C=C[C@]4(C)[C@@H]3C(=O)C[C@]2(C)[C@@]1(O)C(=O)CO`, the Potency was “inactive”.
`CO[C@H]1C[C@@H](O[C@@H]2[C@@H](C)O[C@@H](O[C@@H]3/C(C)=C/CC4C[C@@H](C[C@]5(C=C[C@@H](C)[C@H](C6CCCCC6)O5)O4)OC(=O)[C@@H]4C=C(C)[C@@H](O)[C@H]5OC/C(=C\C=C\[C@@H]3C)[C@]54O)C[C@H]2OC)O[C@@H](C)[C@@H]1O` was tested, and the Potency was “inactive”.
`COc1cc2c(cc1OC)CC(=O)N(CCCN(C)C[C@H]1Cc3cc(OC)c(OC)cc31)CC2` was tested, and the Potency was “inactive”.
With `CCOc1ccc(-n2c(C)nc3c(cnn3-c3ccc(C)cc3)c2=O)cc1` the Potency was “inactive”.
`O=C(O)CC(Cc1ccccc1)C(=O)Nc1ccc([N+](=O)[O-])cc1` (centres undefined) was tested, and the Potency was “inactive”.
With `COc1ccc(C2=NOC3(CC(=O)N(c4ccc(Cl)cc4)C3=O)C2)c(OC)c1` (centres undefined) the Potency was “inactive”.
With `CCOC(=O)C1=CCC2C(=O)N(Cc3ccccc3)C(=O)C12` (centres undefined) the Potency was “inactive”.
With `Oc1ccc(/C=N/Nc2ccc(C(F)(F)F)cn2)cc1O` the Potency was 11.2 µM (active).
In the case of `NC(=O)[C@H]1CC2(CC(c3cccc(NC(=O)[C@H]4CCC(=O)N4)c3)=NO2)CN1C(=O)c1ccccc1C(=O)c1ccccc1` (some centres undefined), the Potency is reported as “inactive”.
For `CC(NC(=O)CCc1cn(Cc2ccccc2Cl)c2ccccc12)c1ccccc1` (centres undefined), the Potency was “inactive”.
With `CO/N=C(\C(=O)N[C@@H]1C(=O)N2C(C(=O)O)=C(Cn3nnc(C)n3)CS[C@H]12)c1csc(N)n1` the Potency was “inactive”.
In the case of `O=P(O)(O)OC[C@H](O)CO`, the Potency is reported as “inactive”.
In the case of `FC(F)(F)COc1nc(N2CCCCC2)nc(N2CCNCC2)n1`, the Potency is reported as “inactive”.
In the case of `Cc1cc(NC(=O)c2cccc(Cl)c2)ccc1-c1cc2ccccc2oc1=O`, the Potency is reported as “inactive”.
In the case of `COc1ccc(CCC(=O)NCCc2csc(-c3ccc(Cl)cc3)n2)cc1`, the Potency is reported as “inactive”.
With `CCC(CCC(C)C1CCC2C3CC=C4CC(O)CC[C@@]4(C)C3CC[C@@]12C)C(C)C` (some centres undefined) the Potency was “inactive”.
For `COc1cc(Cl)c(C)cc1NC(=O)CCc1nc2cccnc2n1Cc1cccs1`, the Potency was “inactive”.
`O=C(Nc1ccc(Oc2ccccc2)cc1)C1CCN(S(=O)(=O)c2ccc(Cl)cc2)CC1` was tested, and the Potency was “inactive”.
For `Cn1c(=O)c2c(nc(NCCNC(=O)c3ccco3)n2Cc2ccccc2F)n(C)c1=O`, the Potency was “inactive”.
With `COc1ccc2oc(C(=O)NCC(Cc3ccccc3)N(C)C)c(C)c2c1` (centres undefined) the Potency was “inactive”.
With `CC(=O)OCC(=O)[C@@]1(O)CC[C@@H]2[C@H]3CCC4=CC(=O)C=C[C@]4(C)[C@]3(F)[C@@H](O)C[C@@]21C` the Potency was “inactive”.
In the case of `CCOc1ccc(-n2c(O)c(/C=N/Nc3nc(C)cc(C)n3)c3ccccc3c2=O)cc1`, the Potency is reported as 11.2 µM (active).
With `CC1(C)SC2C(NC(=O)COc3ccccc3)C(=O)N2C1C(=O)O` (centres undefined) the Potency was “inactive and 8.91 µM (active)”.
With `Cc1cn([C@H]2CC(F)[C@@H](CO)O2)c(=O)[nH]c1=O` (some centres undefined) the Potency was “inactive”.
With `COc1ccc(OC)c([C@H](O)CNC(=O)CN)c1` the Potency was “inactive”.
For `Cc1cccc(C)c1NC(=O)NC1=CCCN1C`, the Potency was “inactive”.
With `COc1nc(NC2CCCCC2)nc(N2CCCCCC2)n1` the Potency was “inactive”.
`CN(N)c1nc(N2CCCC2)nc(N2CCCC2)n1` was tested, and the Potency was 14.1 µM (active).
With `COc1ccc(OC)c(NC(=O)CSc2nc3cccnc3n2C)c1` the Potency was “inactive”.
For `COc1ccc(-n2c(SCC(=O)Nc3ccc(Cl)c(C)c3)nc3n[nH]c(C)c3c2=N)cc1`, the Potency was “inactive”.
With `COc1cc([C@H](Cc2ccccc2)NC(C)=O)oc(=O)c1` the Potency was 17.8 µM (active).
In the case of `COc1cc2c(cc1OC)[C@@H](Cc1cc(OC)c(OC)c(OC)c1)[N+](C)(CCCOC(=O)CC/C=C/CCC(=O)OCCC[N+]1(C)CCc3cc(OC)c(OC)cc3[C@H]1Cc1cc(OC)c(OC)c(OC)c1)CC2` (some centres undefined), the Potency is reported as “inactive”.
In the case of `COCCn1c(Cc2cccn2C)nnc1SCC(=O)Nc1nccs1`, the Potency is reported as “inactive”.
With `Cc1cc(C)c2sc(NC(=O)c3ccc(S(=O)(=O)N4CCCC4)cc3)nc2c1` the Potency was “inactive”.
`Cc1cc(C)c2nc(-c3ccco3)cc(C(=O)O)c2c1` was tested, and the Potency was 11.2 µM (active).
With `Cc1c(CCC(=O)O)c(=O)oc2cc3occ(-c4ccccc4)c3cc12` the Potency was 11.2 µM (active).
In the case of `CCOc1ccc(-n2c(O)c(/C=N/Nc3nnc(C)c(=O)[nH]3)c3ccccc3c2=O)cc1`, the Potency is reported as 10 µM (active).
`C[C@]12CC[C@@H]3c4ccc(O)cc4C[C@@H](CCCCCCCCCS(=O)CCCC(F)(F)C(F)(F)F)C3[C@@H]1CC[C@@H]2O` (some centres undefined) was tested, and the Potency was “inactive”.
`COCCCn1c(SCC(=O)NC2CCCC2)nnc1-c1ccccc1` was tested, and the Potency was “inactive”.
In the case of `CCOc1ccc(-n2c(SCC(=O)NCc3ccccc3)nc3n[nH]c(C)c3c2=N)cc1`, the Potency is reported as “inactive”.
`O=C1c2c(O)cccc2[C@@H]([C@@H]2O[C@H](CO)[C@@H](O)[C@H](O)[C@H]2O)c2cc(CO)cc(O)c21` was tested, and the Potency was “inactive”.
With `CCOC(=O)Nc1ccc2c(c1)N(C(=O)CCCl)c1ccccc1[S@]2=O` the Potency was “inactive”.
For `O=c1oc2ccccc2cc1-c1csc(Nc2ccc(O)cc2)n1`, the Potency was 2.82 µM (active).
With `CCc1cc2c(cc3c(=O)n(CC(=O)N4CCN(c5cc(Cl)ccc5C)CC4)ncn32)s1` the Potency was “inactive”.
In the case of `COc1cc(C[C@H]2NCCc3cc(O)c(O)cc32)cc(OC)c1OC`, the Potency is reported as “inactive”.
With `Cc1ccc(-c2ncc(Cl)cc2-c2ccc(S(C)(=O)=O)cc2)cn1` the Potency was “inactive”.
`CCc1ccc(NC(=O)CN2C(=O)CCSc3ccc(S(=O)(=O)N4CCCC4)cc32)cc1` was tested, and the Potency was “inactive”.
